Data on five molecules can be found in PubChem BioAssay.

Molecules are shown by their SMILES. Values joined by “and” are separate entries in the source; they are usually repeats but may differ in a detail not shown here. Equal entries are not always repeated. Inconclusive results are not listed. Active and inactive are the calls of the source.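 The calls were made as follows, unless noted: active = normalized viability below 100% at a tested concentration; inactive = the rest.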

The nature of assay [1]: growth inhibition of DIPG glioma cells, dose response, cell-based, SU-DIPG-XVII, MIPE5.0, CellTiter-Glo, qHTS (AID 1347060; cut-off not given, nearly all actives have AC50 up to about 26 µM;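 as to AC50: cells exposed to compound for 48 hours before viability readout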). To be noted: SU-DIPG-XVII viability, CellTiter-Glo ATP luminescence. On the technique in general: Cellular ATP, detected with luciferase, serves as a proxy for viable cell number.
Assay [2] in a line: growth inhibition of DIPG glioma cells, dose response, cell-based, SU-DIPG-XIII, MIPE4.0, CellTiter-Glo, qHTS (AID 1347061; cut-off not given, nearly all actives have AC50 up to about 37 µM;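 also: cells exposed to compound for 48 hours before readout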). To be noted: SU-DIPG-XIII viability, CellTiter-Glo ATP luminescence.
A short description of assay [3]: growth inhibition of DIPG glioma cells, dose response, cell-based, JHH-DIPG-1, MIPE4.0, CellTiter-Glo, qHTS (AID 1347062; cut-off not given, nearly all actives have AC50 up to about 27 µM;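 as to AC50: cells exposed to compound for two days before readout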). The settings on record: JHH-DIPG-1 viability, CellTiter-Glo ATP luminescence.
Assay [4] in a line: growth inhibition of DIPG glioma cells, dose response, cell-based, SU-DIPG-IV, MIPE4.0, CellTiter-Glo, qHTS (AID 1347063; cut-off not given, nearly all actives have AC50 up to about 30 µM;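 also: compound exposure lasted 48 hours before the viability readout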). The settings on record: SU-DIPG-IV viability, CellTiter-Glo ATP luminescence.
Assay [5] can be described thus: growth inhibition of DIPG glioma cells, dose response, cell-based, SU-DIPG-XIII, MIPE5.0, CellTiter-Glo, qHTS (AID 1347064; cut-off not given, nearly all actives have AC50 up to about 23 µM;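 as to AC50: cells exposed to compound for 48 hours before the viability read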). The settings on record: SU-DIPG-XIII viability, CellTiter-Glo ATP luminescence.
The nature of assay [6]: viability loss in pontine glioma line – cell-based, SU-DIPG-XXV, MIPE5.0, CellTiter-Glo, qHTS, dose response (AID 1347065; cut-off not given, nearly all actives have AC50 up to about 26 µM;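 also: cells exposed to compound for 48 hours before ATP readout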). The settings on record: CellTiter-Glo ATP luminescence.
Assay [7] can be described thus: JHH-DIPG-1 glioma cell viability, MIPE5.0 library, CellTiter-Glo luminescence, qHTS (AID 1347067; cut-off not given, nearly all actives have AC50 up to about 26 µM;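 also: cells exposed to compound for 48 hours before readout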). To be noted: JHH-DIPG-1 glioma viability, CellTiter-Glo ATP luminescence.
Assay [8] is described as follows: SU-DIPG-XXV glioma cell viability, MIPE5.0 library, qHTS (AID 1347068; cut-off not given, nearly all actives have IC50 up to about 30 µM). Background: Quantitative high-throughput screening tests each substance at several concentrations.
The nature of assay [9]: sensitizers of A549 cells to miR-34 induction, primary screen, imaging, A549 dox-inducible miR-34, nuclei and caspase counts (AID 1347080;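 active = compounds whose cell count with miR-34 switched on is under 0.7 times the count with it off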). To be noted: A549 miR-34 inducible, Hoechst nuclei count, 48 h.
Assay [10] in a line: survival rescue of mitochondrial mutant cells in low glucose, primary screen, MELAS cybrids, Rieske KO mouse fibroblasts, CellTiter-Glo (AID 1508586;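 active = mean z-score across replicates of 1.96 or higher in either the MELAS or the Rieske mutant cell line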;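 also: z relative to plate mean and SD of compound and empty wells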).
The nature of assay [11]: SU-DIPG-VI glioma cell viability, MIPE4.0 library, CellTiter-Glo luminescence, qHTS (AID 1347066; cut-off not given, nearly all actives have AC50 up to about 30 µM;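 also: cells exposed to compound for 48 hours before readout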). The settings on record: CellTiter-Glo ATP luminescence.
A short description of assay [12]: modifiers of HSF1 nuclear foci, imaging, Selleck Cancer Library (AID 1347162; in the data active = plate-normalised HSF1 focus index below about 0.46). To be noted: human cells, at 10 µM; SSMD: measured here: HSF1 foci SSMD mean; cell count: measured here: cell number; plate-normalised HSF1 focus index: stronger effect = lower value.
The nature of assay [13]: ovarian cancer cell viability with rucaparib, profiling panel, oncology-focused library, rucaparib conditional (AID 1508598). To be noted: patient-derived ovarian cancer cells, CellTiter-Glo viability, 144 h, stronger effect = lower value.
Where [14] appears, read: stronger effect = lower value, cell number ratio, induced over uninduced.
The mark [15] stands for this setting: measured here: relative caspase fold change +Dox/-Dox.
The mark [16] stands for this setting: measured here: total cells with miR-34 induction, stronger effect = lower value.
Where [17] appears, read: measured here: total cells without miR-34 induction.
The mark [18] stands for this setting: MELAS cybrid survival, CellTiter-Glo 48 h, stronger effect = higher value.
The mark [19] stands for this setting: Rieske KO mouse fibroblast survival, CellTiter-Glo 72 h.

What is called AC50 is the concentration giving half of the maximal activity seen. The term viability denotes a read-out of living cells in per cent, often relative to untreated cells.

With `c1cncc(CN2CCC(n3ncc4c(N5CCOCC5)nc(-c5ccc6[nH]ccc6c5)nc43)CC2)c1`, the AC50 was 7.42 µM (active) in assay [1]; 8.33 µM (active) in assay [2]; 14.8 µM (active) in [3]; 2.09 µM (active) in assay [4]; 16.6 µM (active) in assay [5]; 5.25 µM (active) in [6]. Also, in assay [7], the AC50 is 20.9 µM (active). The molecule was called inactive in [8]. For the same molecule, the fold change in assay [9] (setting [14]) is 0.951 (inactive); in [9] (setting [15]), 0.489. Further, the cell count in assay [9] (setting [16]) amounted to 2980; in [9] (setting [17]) it was 3130. Besides, the z-score in [10] (setting [18]) is 4.98 (active); in assay [10] (setting [19]) it was -1.65.
As to `O=C1NC(=O)/C(=C\c2ccc(-c3ccc(F)cc3)o2)S1`, the outcome in assay [1], in assay [2], in assay [3], in assay [4], in [5] and in assay [11] was inactive. Besides, the result in assay [8] was inactive.
Regarding `COc1ccccc1N1CCN(CCN(C(=O)C2CCCCC2)c2ccccn2)CC1`, the call in assay [1], in assay [2], in [3], in [4], in assay [5] and in assay [11] was inactive. For the same molecule, the result in assay [8] was inactive. Also, the fold change is 0.953 (inactive) and 0.872 (inactive) in assay [9] (setting [14]); 0.882 and 0.761 in assay [9] (setting [15]). Also, the cell count in assay [9] (setting [16]) is 8900 and 8750; in assay [9] (setting [17]), 9340 and 10000. For the same molecule, the z-score in assay [10] (setting [18]) is -0.378 (inactive); in [10] (setting [19]), 0.432.
As for `COc1cc2c(cc1OC)CN(CCc1ccc(NC(=O)c3cccc4c(=O)c5cccc(OC)c5[nH]c34)cc1)CC2`, the result in assay [1], in [3], in assay [4], in assay [5], in [6] and in assay [7] was inactive. The outcome in [8] was inactive. Also, the AC50 in assay [2] is 8.33 µM (active). Further, in assay [12], the SSMD was found to be 4.27. This molecule had a cell count in assay [12] of 6980. In addition, the plate-normalised HSF1 focus index in [12] is 1.26 (inactive).
In the case of `COC(=O)Nc1ccc(-c2nc(N3CCOCC3)c3cnn(C4CCN(C(=O)OC)CC4)c3n2)cc1`, the half-maximal activity concentration (AC50) is 1.86 µM (active) in assay [1]; 0.0662 µM (active) in assay [2]; 0.187 µM (active) in [3]; 1.32 µM (active) in assay [4]; 2.63 µM (active) in [5]; 0.417 µM (active) in assay [6]. Moreover, the figures for the fold change in assay [9] (setting [14]) and in assay [9] (setting [15]) were 1.03 (inactive) and 0.692, respectively. In addition, the values for the cell count in assay [9] (setting [16]), in assay [9] (setting [17]) and in assay [12] were 2420, 2340 and 6960, respectively. The SSMD in assay [12] turned out to be 1.11. The plate-normalised HSF1 focus index in assay [12] was 1.06 (inactive). The z-score was 4.37 (active) in assay [10] (setting [18]) and 0.522 in assay [10] (setting [19]). In addition, the viability in assay [13] (at 0.000305 µM, OCI-C5x cells, with rucaparib 10 µM, 100% = cells with rucaparib alone) is 108% (inactive); in assay [13] (at 0.000305 µM, OCI-C5x cells, without rucaparib), 105% (inactive); in assay [13] (at 0.000305 µM, OCI-P5x cells, with rucaparib 20 µM, 100% = cells with rucaparib alone), 94.1% (active); in assay [13] (at 0.000305 µM, OCI-P5x cells, without rucaparib) it was 90.5% (active); in assay [13] (at 0.00122 µM, OCI-C5x cells, with rucaparib 10 µM, 100% = cells with rucaparib alone), 127% (inactive); in [13] (at 0.00122 µM, OCI-C5x cells, without rucaparib), 108% (inactive). The viability in assay [13] (at 0.00122 µM, OCI-P5x cells, with rucaparib 20 µM, 100% = cells with rucaparib alone) was 104% (inactive); in assay [13] (at 0.00122 µM, OCI-P5x cells, without rucaparib), 93.1% (active); in assay [13] (at 0.00488 µM, OCI-C5x cells, with rucaparib 10 µM, 100% = cells with rucaparib alone) it was 109% (inactive); in assay [13] (at 0.00488 µM, OCI-C5x cells, without rucaparib), 108% (inactive); in assay [13] (at 0.00488 µM, OCI-P5x cells, with rucaparib 20 µM, 100% = cells with rucaparib alone), 101% (inactive); in [13] (at 0.00488 µM, OCI-P5x cells, without rucaparib), 102% (inactive). The viability in assay [13] (at 0.0195 µM, OCI-C5x cells, with rucaparib 10 µM, 100% = cells with rucaparib alone) is 118% (inactive); in assay [13] (at 0.0195 µM, OCI-C5x cells, without rucaparib), 117% (inactive); in assay [13] (at 0.0195 µM, OCI-P5x cells, with rucaparib 20 µM, 100% = cells with rucaparib alone), 106% (inactive); in assay [13] (at 0.0195 µM, OCI-P5x cells, without rucaparib), 104% (inactive); in assay [13] (at 0.0781 µM, OCI-C5x cells, with rucaparib 10 µM, 100% = cells with rucaparib alone) it was 115% (inactive); in assay [13] (at 0.0781 µM, OCI-C5x cells, without rucaparib), 112% (inactive). For the same molecule, the viability in assay [13] (at 0.0781 µM, OCI-P5x cells, with rucaparib 20 µM, 100% = cells with rucaparib alone) was 97% (active); in assay [13] (at 0.0781 µM, OCI-P5x cells, without rucaparib) it was 101% (inactive); in assay [13] (at 0.313 µM, OCI-C5x cells, with rucaparib 10 µM, 100% = cells with rucaparib alone), 100% (inactive); in assay [13] (at 0.313 µM, OCI-C5x cells, without rucaparib), 114% (inactive); in assay [13] (at 0.313 µM, OCI-P5x cells, with rucaparib 20 µM, 100% = cells with rucaparib alone) it was 101% (inactive); in assay [13] (at 0.313 µM, OCI-P5x cells, without rucaparib), 106% (inactive). Also, the viability was 119% (inactive) in [13] (at 1.25 µM, OCI-C5x cells, with rucaparib 10 µM, 100% = cells with rucaparib alone); 116% (inactive) in assay [13] (at 1.25 µM, OCI-C5x cells, without rucaparib); 83.4% (active) in [13] (at 1.25 µM, OCI-P5x cells, with rucaparib 20 µM, 100% = cells with rucaparib alone); 103% (inactive) in [13] (at 1.25 µM, OCI-P5x cells, without rucaparib); 126% (inactive) in assay [13] (at 5 µM, OCI-C5x cells, with rucaparib 10 µM, 100% = cells with rucaparib alone); 120% (inactive) in assay [13] (at 5 µM, OCI-C5x cells, without rucaparib). The viability was 70.5% (active) in assay [13] (at 5 µM, OCI-P5x cells, with rucaparib 20 µM, 100% = cells with rucaparib alone) and 99.3% (active) in assay [13] (at 5 µM, OCI-P5x cells, without rucaparib).
